High-throughput results (PubChem BioAssay)
Shown are actives, neighbours in structure and some others; about 12% of the full set was active somewhere.
Shiga toxin inh: inhibitors of Shiga toxin in Vero cells. Vero cells, Shiga toxin protein synthesis inhibition reporter. inhibition, % at 38.7 µM. 9.2% of 290,000 active. AID 2315; in the data active = inhibition mostly above about 28%, no sharp cut-off; inactive = mostly below about 43%; note: 0% is about no effect
CHX counter: counter-screen hit for Shiga toxin inhibitors, cycloheximide; cell reporter, cycloheximide protein synthesis inhibition counterscreen; max response, %; 12% of 300,000 active; AID 2314; in the data active = max response mostly above about 13%, no sharp cut-off; inactive = mostly below about 14%; note: read at 38.3 µM for the half of the compounds with a filed dose; 0% is about no effect
Marburg entry inh: blocks Marburg virus binding to or entry into cells | Marburg virus pseudotyped entry inhibition, cell reporter | Potency, µM (doses to about 37.8 µM), without a hit: at the top dose activity change, negative = inhibition, hits mostly inhibitors | 1.8% of 300,000 active; calls by dose curve; tested in HEK293 cells; note: potency is the fitted concentration of half-maximal effect; % is set by controls: 0 for no effect and ±100 for the full control effect
Lassa entry inh: blocks Lassa virus binding to or entry into cells; 1.2% of 300,000 active; Lassa virus pseudotype entry inhibition, cell reporter; Potency, µM (titrated, usually from 37.9 µM), for the others: top-dose activity change, negative = inhibition, hits mostly inhibitors; calls by dose curve; tested in HEK293 cells; note: potency is the fitted concentration of half-maximal effect; % is set by controls: 0 for no effect and ±100 for the full control effect; nearly all actives have a fitted effect of over 50% in size
* hit, by the source's call; ? = inconclusive; / = not tested or not shown; + = active, no number; [ ] = another dose, or the depositor's remark.

SMILES	Shiga toxin inh	CHX counter	Marburg entry inh	Lassa entry inh
COc1cccc2c1O/C(=N\O)C(C(=O)Nc1ccc(C)cc1)C2 (stereo not given)	22	13*	/	/
C=CCNC(=S)N/N=C/c1ccc(N(CC)Cc2ccccc2)cc1	-3	13*	12µM*	16µM*
CC(C)c1ccccc1NC(=O)Nc1ccc2c(c1)OCO2	25	2	/	/
COc1cccc(C(=O)Cn2c(=N)n(C)c3ccccc32)c1	30	31*	?	?
C[C@@H](N)[C@@H](O)c1ccc(O)c(O)c1	/	/	13µM*	?
c1ccc(-c2ccn3nnnc3n2)cc1	74*	36*	10%	-5%
COc1ccc(C(=O)n2cnnc2N)cc1	-17	-2	?	?
Cc1ccc(NC(=O)CN(C)C(=O)Cc2c(Cl)cccc2Cl)cc1	-2	-3	-10%[46.1 µM]	-19%
COC(=O)[C@H](Cc1ccccc1)N1C[C@@H](N2CCC[C@@H]2C)C[S+]1(=O)[O-]	/	/	/	-7%[46.1 µM]
O=C(Nc1ccccc1)C1=C(N2CCOCC2)/C(=C/c2cccnc2)CC1	-4	13	14%	17%
COc1ccc(OCc2cc(C(=O)N3CCC(c4ccccc4)CC3)no2)c(Cl)c1	106*	78*	?	-1%
CCOC(=O)c1c(N2C(=O)Nc3cc(Cl)c(Cl)cc3N2O)sc2c1CCCCC2	-16	-2	?	?
OCCn1c(SCCOc2ccccc2)nc2ccccc21	14	2	?	-8%
c1ccc2nc3c(nc2c1)[nH]c1ccccc13	103*	64*	?	?
Cc1ccc(C(=O)N/N=C2\CCCc3ccccc32)c(C)c1	71*	49*	/	/
O=C(CN1CCC(C(=O)c2ccc3c(c2)OCCO3)CC1)NCc1ccc(F)cc1	-2	2	?	-12%[46.1 µM]
CSc1nnc2c(n1)C[C@H](c1ccccc1)[C@@H](C)[C@@H](C(=O)N1CCCC1)C2	/	/	14%[14.2 µM]	/
CCN(C(=O)CCN1C(=O)/C(=C/c2ccccc2)SC1=S)C1CCS(=O)(=O)C1 (stereo not given)	15	9	?	?
CC(C)c1ccc(OCC(=O)NC2CC(C)(C)NC(C)(C)C2)c(Br)c1	-19	11	/	/
O=C(c1cc(-c2ccc(Cl)cc2Cl)on1)N1CCCC1	89*	23*	?	3.5µM*
O=[N+]([O-])c1ccc2c(c1)nc1n2CCN(C2CCCCC2)C1	49*	37*	4%[46.1 µM]	10%
CCOC(=O)c1cnc(SCC(=O)c2ccc3c(c2)OCCO3)nc1N	104*	28*	18%	12%
CCOC(=O)c1sc2nccc(N(C)C)c2c1N=CNOCc1ccccc1	21	16*	-16%	?
COC(=O)CC=C[C@@H](C)[C@@H](C=NO[C@@H](C)c1cn([C@H](CO)Cc2ccccc2)nn1)NS(=O)(=O)c1ccc(C)cc1	/	/	-13%[14.2 µM]	13%[14.3 µM]
CCc1nnc(NC(=O)CSc2ccc(-c3ccco3)nn2)s1	17	9	?	-4%
SMILES	Shiga toxin inh	CHX counter	Marburg entry inh	Lassa entry inh
COc1cc(Cl)ccc1OCc1cc(C(=O)N2C[C@]3(C)C[C@H]2CC(C)(C)C3)no1	111*	72*	?	?
O=C(CSc1ccc(Cl)cc1)NCC1CCCO1 (stereo not given)	-3	17*	15%	5%
COCCOC(=O)c1[nH]c2c(c1C)C(=O)CC(c1cccs1)C2 (stereo not given)	-4	20*	/	/
Cc1nc(CSc2nsc(/C=C/N(C)C)c2C#N)cs1	103*	29*	?	20%
CCOc1ccc(S(=O)(=O)Nc2ccc(C(=O)NCC3CCCO3)cc2)cc1 (stereo not given)	-7	-1	1%	?
Cc1[nH]c2ccccc2c1/C=C/c1nc2ccccc2c(=O)[nH]1	84*	53*	?	?
O=C(CCc1ccc(Oc2cc([N+](=O)[O-])cc([N+](=O)[O-])c2)cc1)N1CCCCC1	20	10	-16%	-28%
COc1ccc(OC)c(-c2cc(C(=O)NC(C)c3ccccc3)no2)c1 (stereo not given)	/	/	-16%[46.1 µM]	?
COc1ccc(S(=O)(=O)Cc2ccc(C(=O)N3CCN(c4cc(Cl)ccc4C)CC3)o2)cc1	-19	-5	/	/
CCn1c(SCC(=O)c2ccccc2)nnc1-c1cnccn1	107*	52*	?	14%
CCCOc1ccc(-c2c(=O)n(OCC(=O)OCC)c3ccccc3[n+]2[O-])cc1	59*	39*	/	/
CCOc1ccccc1NC(=O)N1CCc2ccccc2C1	22	19*	4%[46.1 µM]	2%[46.1 µM]
CN1C(=O)C(O)(CC(=O)c2cccnc2)c2ccccc21 (stereo not given)	-3	-4	?	24%
C=C1CC[C@@]2(O)[C@H]3Cc4ccc(O)c5c4[C@@]2(CCN3CC2CC2)[C@H]1O5	-9	-3	7%	-6%
CC(=O)Nc1ccc(/C(C)=N/NC(=O)c2ccc(F)cc2)cc1	+	24*	17%	?
COc1ccc2c(c1)C(=O)CC(c1ccc(OC)c(OC)c1)O2 (stereo not given)	/	-4	/	/
COCc1nc2ccccc2n1CCOc1ccccc1OC	23	6	30%	-6%
COc1ccccc1C(=O)NCc1nnnn1-c1ccc(C)c(C)c1	/	/	/	-5%[46.1 µM]
CCN(CC)c1cc(Oc2ccccc2)ncn1	73*	19*	?	2%
Cc1cc(F)ccc1NC(=O)CCS(=O)(=O)c1cccc2nsnc12	/	/	7%[46.1 µM]	?
O=C(NCc1ccccc1)c1cccc(COc2cccc(Cl)c2)c1	4	-2	-5%[46.1 µM]	4%
